The list is not random: actives were taken first. Their share in the collection is about 3.9%.
ALR inh: inhibitors of human ALR sulfhydryl oxidase, primary screen, biochemical, H2O2 detection, HRP-luminol luminescence, single point; 290,000 tested, 3.8% active; inhibition, % (concentration not given with the values); purified ALR, DTT oxidation; AID 485317, 2010; FAD-linked sulfhydryl oxidase ALR (Homo sapiens), P55789;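 active = mean replicate inhibition above about 79%, with every replicate also reaching it, limit read from the data; inconclusive = only one of the two criteria met; inactive = mean below limit and not every replicate reaching it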
Target sequence (P55789 whole entry, looked up): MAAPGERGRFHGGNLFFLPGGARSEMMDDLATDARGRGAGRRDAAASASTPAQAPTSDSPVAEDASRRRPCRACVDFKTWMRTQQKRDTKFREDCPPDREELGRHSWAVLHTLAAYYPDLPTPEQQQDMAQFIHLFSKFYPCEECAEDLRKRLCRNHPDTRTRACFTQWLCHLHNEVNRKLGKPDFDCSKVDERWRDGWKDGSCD
Cardio protect: cardioprotection against H2O2-induced cell death, primary screen, uHTS, H9c2 cells, ATPLite luminescence | H9c2 cardiomyocytes, H2O2 injury protection, 2 h | protection from H2O2 cell death, % at 20 µM | 360,000 tested, 0.63% active;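 active = compounds giving at least 50% protection of heart cells from peroxide-induced death in the single-dose screen, raw or plate-pattern-corrected value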;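 also: 0% = DMSO wells with peroxide and 100% = DMSO wells without peroxide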
NTR1 agonist: agonists of human NTR1, primary screen, imaging, U2OS cells, beta-arrestin-GFP, high content; Neurotensin receptor type 1 (Homo sapiens), P30989; NTR1-U2OS beta-arrestin-GFP spot imaging, agonist mode; activation, % at 20 µM; 330,000 tested, 0.17% active; AID 493036, 2011;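 active = activation at or above 40% of the spot to cytoplasm intensity ratio, with at least 20 cells analyzed; inconclusive = wells under 20 cells, flagged as cytotoxic or low count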;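 also: 0% = DMSO without peptide and 100% = 100 nM NTR1 peptide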
SUMO HTRF inh: inhibitors of in vitro SUMOylation cascade, primary screen, biochemical, HTRF, uHTS. SUMO-conjugating enzyme UBC9 (Homo sapiens), P63279. HTRF SUMOylation assay, SAE1/SAE2 + UBC9. inhibition, % at 35 µM. 290,000 tested, 0.36% active. AID 2006, 2009; in the data active = inhibition above about 50%, passing the limit was not always enough; inconclusive = no clear call, values can overlap the other calls
Target sequence (P63279 whole entry, looked up): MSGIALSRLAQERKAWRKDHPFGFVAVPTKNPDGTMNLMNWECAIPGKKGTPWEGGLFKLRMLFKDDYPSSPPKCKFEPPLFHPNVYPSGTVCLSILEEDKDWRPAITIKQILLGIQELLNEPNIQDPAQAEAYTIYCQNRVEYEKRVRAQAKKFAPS
* hit, by the source's call; ? = inconclusive; . = no result given.

SMILES	ALR inh	Cardio protect	NTR1 agonist	SUMO HTRF inh
CC(=O)N1CCc2cc(S(=O)(=O)NCCC(=O)Nc3ccc4c(c3)OCCO4)ccc21	-1	-7	-2	11
O=C(NCC(c1cccnc1)N1CCN(c2ccc(F)cc2)CC1)c1ccc(F)cc1 (configuration not stated)	98*	1	3	2
Cn1c(CCNC(=O)c2ccccc2Cl)n[nH]c1=S	96*	8	0	0
O=C(CSCc1ccc(Br)cc1)NC1CC1	.	-3	2	9
c1cncc(CSc2ccc(-c3cccs3)nn2)c1	-4	-14	0	3
O=C(c1cc(COc2ccc(-n3cncn3)cc2)on1)N1CCCC1	.	0	1	-6
Cc1ccc2[nH]c(-c3ccccc3)cc(=O)c2c1	21	-16	-6	5
Cc1occc1C(=O)N=Nc1c(O)[nH]c2ccc(Br)cc12	3	.	2	20
Oc1ccc(N=Nc2cccc(C(F)(F)F)c2)cc1C=Nc1ccc(N2CCOCC2)cc1	11	76*	-1	17
CC(C)(C)NC(=O)NC12CC3CC(CC(C3)C1)C2	.	-11	0	9
COc1cccc(C2c3[nH]c4ccccc4c3C[C@H]3C(=O)N(c4ccccc4C(=O)N4CCCC4C(=O)O)C(=O)N23)c1 (some centres not stated)	97*	-2	6	-8
CC(C)OC(=O)c1c(N)n(CCCN2CCOCC2)c2nc3ccccc3nc12	-9	8	-3	25
COC(=O)/C=C/S(=O)(=O)c1ccc(NC(C)=O)cc1	98*	-24	1	29
CC(=O)c1ccccc1NC(=O)COC(=O)/C=C/c1ccc(C)o1	96*	0	10	4
O=C(CCc1nc2ccccc2c(=O)[nH]1)N1CCN(S(=O)(=O)c2cccc([N+](=O)[O-])c2)CC1	-6	70*	0	.
COc1cc(C(=O)OCCN2CCCCC2)ccc1O	50	-1	0	2
COc1ccc(-n2c(N)cc(=O)nc2SCC(=O)NC2CCCCC2)cc1	.	4	.	.
COc1cc(/C=N/NC(=O)c2ccc3c(c2)OCCO3)cc(Cl)c1O	94*	-7	0	-11
CCN(CC)CCCNC(=O)c1cc(-c2ccc(O)cc2)on1	99*	4	-2	7
CCOC(=O)c1cn(CC(=O)Nc2ccc3c(c2)OCCO3)nn1	-12	-1	1	-8
Cn1c(=O)[nH]c(=O)c2c1nc(NCCO)n2CCOc1ccccc1	13	2	0	19
O=C(CNS(=O)(=O)Cc1ccccc1)NNc1ccccc1	.	0	.	.
CC1(C)CC(=O)C=C(c2cccc(Cl)c2O)C1	96*	2	2	.
C=CCOC(=O)/C=C/C(=O)NC(N)=O	98*	1	-2	19
COc1cc(NS(=O)(=O)c2ccc(NC(=S)NC(=O)C3CCCC3)cc2)nc(OC)n1	13	6	0	-3
SMILES	ALR inh	Cardio protect	NTR1 agonist	SUMO HTRF inh
COCCNC(=O)C(c1ccc(O)cc1)N(Cc1ccccc1)C(=O)CCC(=O)Nc1ccccn1 (configuration not stated)	-3	10	-1	-6
O=C(Nc1cccc2nsnc12)c1ccc(-c2cccc(Cl)c2)o1	-38	9	4	60*
CNc1nc(N)c([N+](=O)[O-])c(NC2CCCCC2)n1	2	2	6	2
CCN(CC)C(=O)CN(c1ccc(F)c(Cl)c1)S(C)(=O)=O	.	5	0	6
Cc1ccc(C(=O)Nc2cc(=O)n(C)c(=O)n2C)cc1C	.	-6	0	21
Cc1cc(C)nc(NS(=O)(=O)c2ccc(NC(=O)CSc3nc(-c4ccccc4)c(C#N)c(=O)[nH]3)cc2)n1	99*	7	0	10
Cc1ccc([C@@H]2C[C@H]3[C@@H](CN2S(=O)(=O)c2ccc(C)cc2)C(=O)C[C@@H](c2ccccc2)N3S(=O)(=O)c2ccc(C)cc2)cc1	.	-8	.	.
CC1CC2=C(C(=O)O1)C(c1ccccc1)Nc1ccccc1N2 (configuration not stated)	98*	-2	9	24
CCOc1ccc(N2C(=O)CC(Sc3n[nH]c(-c4ccccc4)n3)C2=O)cc1 (configuration not stated)	99*	-10	2	2
COc1ccc(NC(=O)CSc2nc3ncccc3[nH]2)cc1OC	96*	-4	1	26
Cc1ccc(/C=N\NC(=O)c2ccc(Cn3cc(Br)c([N+](=O)[O-])n3)o2)o1	-27	2	0	8
Cc1ccc(C(=O)ONC(=O)c2ccc(Cl)cc2)cc1[N+](=O)[O-]	55	1	-1	-5
CCOC(=O)c1ccc(NC(=O)c2nc[nH]c2C(=O)NCCCCNC(=O)c2[nH]cnc2C(=O)Nc2ccc(C(=O)OCC)cc2)cc1	3	58*	2	.
COc1ccc(OC)c(-n2c(-c3cc(-c4ccc(F)cc4)n[nH]3)n[nH]c2=S)c1	42	0	-2	9
COC(=O)c1ccc2c(=O)[nH]c(COC(=O)c3c(-c4ccccc4)noc3C)nc2c1	-3	9	-1	.
CC(O)(c1ccc(F)c(F)c1)c1nc(-c2cccc(C#N)c2)cs1 (configuration not stated)	.	-6	.	.
Cc1nn(-c2ccccc2)c(C)c1NC(=O)COC(=O)c1ccc(S(=O)(=O)C(F)F)cc1	-4	-2	3	.
Cc1ccc(C2c3[nH]c4ccccc4c3C[C@H]3C(=O)N(c4ccccc4C(=O)N4CCC(C(=O)O)CC4)C(=O)N23)cc1 (some centres not stated)	16	1	-2	16
C=C(CCC(=O)c1ccccc1)C(=O)c1ccccc1	97*	-19	.	-6
c1ccc(-c2nn3c(-c4ccco4)nnc3s2)nc1	11	81*	1	31
CC1=Nc2nc(N3CCCCC3)c(C#N)c3c4c(nc(c23)N1)N(c1ccc(C(C)C)cc1)C(=O)C4	-12	11	5	60*
O=C(NCc1ccccc1)/C(=C\c1ccc(O)cc1)NC(=O)c1ccco1	97*	5	0	20
COC(=O)C1CSC(C(=O)OC)N1C(=O)CN1CCN(c2ccccc2)CC1 (configuration not stated)	91*	-3	-1	5
N#Cc1c(N)c(C(=O)c2ccccc2)n2c1CCC2	92*	-5	-2	-13
CC(C)NC(=O)C1(C)CCCN1C(=O)c1ccc2c(c1)C(C)(C)CCC2(C)C (configuration not stated)	.	0	.	.
SMILES	ALR inh	Cardio protect	NTR1 agonist	SUMO HTRF inh
O=C(O)CCNS(=O)(=O)c1ccc2c(c1)Cc1ccccc1-2	-1	4	0	16
CC(C)c1ccc(-c2nnn(CCC(=O)O)n2)cc1	2	-7	4	-8
CC1(C)CC(=O)C/C(=N/Nc2nc3ccccc3s2)C1	.	2	1	-9
O=C(O)c1ccc(N/N=C/c2ccc(-c3ccc(Br)cc3)o2)cc1	.	-2	4	21
COc1ccc(C2=NC(C)(C)Cc3cc(OC)c(OC)cc32)cc1	0	-2	2	4
Cc1[nH]nc(-c2ccc(O)cc2O)c1Oc1ccccc1	98*	-14	2	-4
CCOC(=O)c1[nH]c(C)c(/C(O)=C2\C(=O)C(=O)N(CCCn3ccnc3)C2c2ccncc2)c1C (configuration not stated)	11	-4	0	-14
CN1CCN(c2nc3c(c(=O)[nH]c(=O)n3C)n2CCOc2ccccc2)CC1	.	18	.	6
C[n+]1ccccc1/C=C/c1ccc2ncccc2c1	-18	2	0	1
COCCOc1ccc(C(F)(F)F)cc1NC(=O)COC(=O)C1=COCCO1	-5	14	0	.
CCOC(=O)c1cc(-c2ccc(C)cc2)n(CCC(=O)NC(C)CC)c1C (configuration not stated)	-15	7	2	8
COc1ccc(-c2nc(CS(=O)(=O)CC(=O)NCCCN3CCN(C)CC3)c(C)o2)cc1	99*	0	0	18
O=C(N/N=C/c1sc(N2CCOCC2)nc1-c1ccccc1)c1ccccc1Cl	-3	17	-1	-11

High-throughput results (PubChem BioAssay)
